Results from the supplement of paper PMC6992640.

test system: WHIM2 (cells of a triple-negative basal-like breast cancer xenograft); test: cell viability of combination (% of vehicle); higher = less cytotoxic; settings: 1 µM; 72 h; partner dose: 10 nM
Method: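 PDX cells were treated for 72 h with each drug at 1 µM plus afatinib (10 nM; 1 µM for WHIM30). Luciferase viability is expressed as percent of vehicle.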

Row | Compound | cell viability of combination
1 | CC(C)c1nc(CN(C)C(=O)NC(C(=O)NC(Cc2ccccc2)CC(O)C(Cc2ccccc2)NC(=O)OCc2cncs2)C(C)C)cs1 (stereo not drawn) [Ritonavir] + CN(C)C/C=C/C(=O)Nc1cc2c(Nc3ccc(F)c(Cl)c3)ncnc2cc1O[C@H]1CCOC1 [Afatinib] | 49
2 | CCOc1cc2ncc(C#N)c(Nc3ccc(F)c(Cl)c3)c2cc1NC(=O)C=CCN(C)C [Pelitinib (EKB-569)] + CN(C)C/C=C/C(=O)Nc1cc2c(Nc3ccc(F)c(Cl)c3)ncnc2cc1O[C@H]1CCOC1 [Afatinib] | 22.1
3 | CS(=O)(=O)O.Cc1c(O)cccc1C(=O)NC(CSc1ccccc1)C(O)CN1CC2CCCCC2CC1C(=O)NC(C)(C)C (stereo not drawn) [Nelfinavir Mesylate] + CN(C)C/C=C/C(=O)Nc1cc2c(Nc3ccc(F)c(Cl)c3)ncnc2cc1O[C@H]1CCOC1 [Afatinib] | 53.6
4 | CC(Oc1cc(-c2cnn(C3CCNCC3)c2)cnc1N)c1c(Cl)ccc(F)c1Cl [(R)-Crizotinib] + CN(C)C/C=C/C(=O)Nc1cc2c(Nc3ccc(F)c(Cl)c3)ncnc2cc1O[C@H]1CCOC1 [Afatinib] | 44.4
5 | CCc1oc2ccccc2c1C(=O)c1cc(Br)c(O)c(Br)c1 [Benzbromarone] + CN(C)C/C=C/C(=O)Nc1cc2c(Nc3ccc(F)c(Cl)c3)ncnc2cc1O[C@H]1CCOC1 [Afatinib] | 48
6 | CN(C)c1ccc(O)c2c1CC1CC3C(N(C)C)C(=O)C(C(N)=O)=C(O)C3(O)C(=O)C1=C2O.Cl (stereo not drawn) [Minocycline HCl] + CN(C)C/C=C/C(=O)Nc1cc2c(Nc3ccc(F)c(Cl)c3)ncnc2cc1O[C@H]1CCOC1 [Afatinib] | 49.9
7 | Cc1cc(Nc2ncc(Cl)c(Nc3ccccc3S(=O)(=O)C(C)C)n2)c(OC(C)C)cc1C1CCNCC1 + CN(C)C/C=C/C(=O)Nc1cc2c(Nc3ccc(F)c(Cl)c3)ncnc2cc1O[C@H]1CCOC1 [Afatinib] | 36.7
8 | Oc1c(Cl)cc(Cl)c2cccnc12 [Chloroxine] + CN(C)C/C=C/C(=O)Nc1cc2c(Nc3ccc(F)c(Cl)c3)ncnc2cc1O[C@H]1CCOC1 [Afatinib] | 45.9
9 | COc1cc2nccc(Oc3ccc(NC(=O)NC4CC4)c(Cl)c3)c2cc1C(N)=O [Lenvatinib (E7080)] + CN(C)C/C=C/C(=O)Nc1cc2c(Nc3ccc(F)c(Cl)c3)ncnc2cc1O[C@H]1CCOC1 [Afatinib] | 32.5
10 | C=C1C(=CC=C2CCCC3(C)C2CCC3C(C)CCCC(C)C)CC(O)CC1O (stereo not drawn) [Alfacalcidol] + CN(C)C/C=C/C(=O)Nc1cc2c(Nc3ccc(F)c(Cl)c3)ncnc2cc1O[C@H]1CCOC1 [Afatinib] | 34.4
11 | Nc1c(CC(=O)[O-])cccc1C(=O)c1ccccc1.O.[Na+] [Amfenac Sodium Monohydrate] + CN(C)C/C=C/C(=O)Nc1cc2c(Nc3ccc(F)c(Cl)c3)ncnc2cc1O[C@H]1CCOC1 [Afatinib] | 47.6
12 | Cc1nc(NC(=O)N2CCCC2C(N)=O)sc1-c1ccnc(C(C)(C)C(F)(F)F)c1 (stereo not drawn) + CN(C)C/C=C/C(=O)Nc1cc2c(Nc3ccc(F)c(Cl)c3)ncnc2cc1O[C@H]1CCOC1 [Afatinib] | 37.9
13 | C[C@H]1O[C@@H](O[C@H]2[C@@H](O)C[C@H](O[C@H]3[C@@H](O)C[C@H](O[C@H]4CC[C@@]5(C)[C@H](CC[C@@H]6[C@@H]5C[C@@H](O)[C@]5(C)[C@@H](C7=CC(=O)OC7)CC[C@]65O)C4)O[C@@H]3C)O[C@@H]2C)C[C@H](O)[C@@H]1O [Digoxin] + CN(C)C/C=C/C(=O)Nc1cc2c(Nc3ccc(F)c(Cl)c3)ncnc2cc1O[C@H]1CCOC1 [Afatinib] | 61.3
